# Test results published in PubChem BioAssay (NCATS).
# Results filed as inconclusive are left out. The source made the active and inactive calls. Unless noted, calls come from the whole dose curve; as a rule, active = well fitted curve in the direction sought with a large enough effect; inconclusive = small, poorly fitted or top-dose-only effect, or another doubt; inactive = no such curve, though single readings can be large; an effect the other way counts as inactive or inconclusive.
# Columns and labels:
# [1] = qHTS assay for small molecule activators of the p53 signaling pathway (AID 651743; active = well fitted activation curve with a large enough effect in the signal ratio, not every such curve was filed as active; the % refers to the signal ratio; note: potency is the fitted concentration of half-maximal effect); conditions: HCT-116 p53RE-bla, beta-lactamase FRET ratio, 16 h; activation: hits give high values
# Summary of the method: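 Here HCT-116 cells with an integrated p53-responsive beta-lactamase gene were incubated with compounds (16 hours, 37 C) after a 5-hour plating period; beta-lactamase activity was detected as fluorescence intensity via B/G FRET substrate.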
# [2] = qHTS assay for small molecule activators of the nuclear factor-kappa B (NF-kB) signaling pathway (AID 651749; active = well fitted activation curve with a large enough effect in the signal ratio; the % refers to the signal ratio; note: potency is the fitted concentration of half-maximal effect); conditions: NF-kB-bla ME-180 cells, beta-lactamase FRET ratio, 16 h; activation: hits give high values
# Summary of the method: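 Beta-lactamase reporter expression, controlled by NF-kB response elements in ME-180 cells, was quantified fluorometrically via FRET disruption; cells at 2,000/well had been incubated with 23 nL test compound for 16 hr.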
# [3] = qHTS assay for environmental chemicals that activate the Aryl hydrocarbon Receptor (AhR) signaling pathway (AID 651777); conditions: 1A2-DRE human hepatoma cells, luciferase, 24 h; activation: hits give high values; note: % of control where 0% means no effect; nearly all actives have a fitted effect of over 15% in size
# Summary of the method: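 Measured luciferase activity, read 30 min after One-Glo addition at room temperature, from human hepatoma cells bearing a dioxin response element–CYP1A2 promoter reporter and exposed to compound for 24 hr at 37 C.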
# [4] = target: Peroxisome proliferator-activated receptor alpha (Homo sapiens) (UniProt Q07869); experiment: qHTS assay for small molecule agonists of the peroxisome proliferator-activated receptor alpha (PPARalpha) signaling pathway (AID 651778); conditions: PathHunter PPARalpha complementation, chemiluminescence, 6 h; hits give high values; note: % of control where 0% means no effect
# Chain of Peroxisome proliferator-activated receptor alpha (Homo sapiens) (Q07869 whole entry, looked up): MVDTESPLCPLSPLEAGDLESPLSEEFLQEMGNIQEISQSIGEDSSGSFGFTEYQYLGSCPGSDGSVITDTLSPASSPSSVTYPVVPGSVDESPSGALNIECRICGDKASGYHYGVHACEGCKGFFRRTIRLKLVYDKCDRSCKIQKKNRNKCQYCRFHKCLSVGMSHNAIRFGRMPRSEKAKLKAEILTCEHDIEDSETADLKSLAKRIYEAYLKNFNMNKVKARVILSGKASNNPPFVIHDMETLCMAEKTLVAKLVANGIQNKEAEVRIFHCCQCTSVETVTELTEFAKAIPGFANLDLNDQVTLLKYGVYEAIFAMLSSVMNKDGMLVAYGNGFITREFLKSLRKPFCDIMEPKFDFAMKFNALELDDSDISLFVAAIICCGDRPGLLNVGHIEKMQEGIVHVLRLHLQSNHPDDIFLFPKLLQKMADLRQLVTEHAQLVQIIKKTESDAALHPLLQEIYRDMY
# Summary of the method: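 Cells plated at 2,000/well and held overnight at 37 C, 5% CO2, then compound added by pin tool for 6 hr; after PathHunter detection reagent and 60 min at room temperature, chemiluminescence from enzyme complementation was read.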
# [5] = qHTS assay for small molecule agonists of the antioxidant response element (ARE) signaling pathway measured by Nrf2-dependant transcriptional activity - cell viability counter screen (AID 720653; active = well fitted curve in the direction sought with a large enough effect in the repeat runs; an effect the other way counts as inactive or inconclusive; note: % is set by controls: 0 for no effect and ±100 for the full control effect); conditions: ARE-bla HepG2 viability, CellTiter-Glo ATP luminescence, 16 h; max response: hits give low values
# Summary of the method: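 ARE-bla HepG2 cells (2,000/well) rested 5 hrs at 37C/5% CO2, then exposed to compounds in DMSO for 16 hrs. Viability was read in the same wells as intracellular ATP by luminescence, 30 min at room temperature after reagent addition.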
# [6] = qHTS assay for cell viability of the p53RE-bla HCT-116 cell line (AID 743292); conditions: p53RE-bla HCT-116 viability, ATP luminescence, 16 h; series mostly up to 95 µM; note: % is set by controls: 0 for no effect and ±100 for the full control effect; nearly all actives have a fitted effect of over 55% in size
# Summary of the method: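 Intracellular ATP of p53RE-bla HCT-116 cells measured by luciferase luminescence following 16 h compound incubation at 37 C; DMSO-only wells served as vehicle controls.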
# [7] = target: Nuclear receptor subfamily 1 group I member 2 (Rattus norvegicus) (UniProt Q9R1A7); experiment: qHTS assay for small molecule activators of the rat pregnane X receptor (rPXR) signaling pathway (AID 651751; call rule not given here; note: 0% is about no effect); conditions: rPXR reporter cells, luciferase (One-Glo), 24 h
# Chain of Nuclear receptor subfamily 1 group I member 2 (Rattus norvegicus) (Q9R1A7 whole entry, looked up): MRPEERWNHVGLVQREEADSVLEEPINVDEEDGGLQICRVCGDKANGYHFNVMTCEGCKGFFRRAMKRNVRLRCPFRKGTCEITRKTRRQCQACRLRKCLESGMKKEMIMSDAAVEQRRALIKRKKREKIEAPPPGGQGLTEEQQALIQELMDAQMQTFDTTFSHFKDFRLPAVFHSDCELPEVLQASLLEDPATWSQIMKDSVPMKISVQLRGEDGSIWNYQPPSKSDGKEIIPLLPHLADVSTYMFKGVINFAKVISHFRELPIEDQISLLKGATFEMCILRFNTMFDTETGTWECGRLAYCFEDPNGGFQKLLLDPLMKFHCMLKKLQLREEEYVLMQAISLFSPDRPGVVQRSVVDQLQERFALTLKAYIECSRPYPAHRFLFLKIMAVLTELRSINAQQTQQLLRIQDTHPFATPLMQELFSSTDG
# [8] = qHTS assay for small molecule activators of the human pregnane X receptor (PXR) signaling pathway (AID 720659; call rule not given here; note: 0% is about no effect); conditions: DPX-2 HepG2 CYP3A4-luciferase, 24 h; series mostly up to 92.3 µM
# [9] = NCATS anti-infectives library activity on HEK293 viability as a counter-qHTS vs the C. elegans viability qHTS (AID 1745854); conditions: HEK293 viability counter-screen; series mostly up to 41.8 µM; note: % is set by controls: 0 for no effect and ±100 for the full control effect
# Summary of the method: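 CellTiter-Glo luminescence, read on a CCD imager, scored viability of HEK293 cells after 24 hr compound exposure at 37C. Library tested in several concentrations, 1:5 steps, up to 41.7 uM; digitonin served as control.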
# [10] = Primary qHTS for Huh7 cytotoxicity: counterscreen for inhibitors of MERS-S pseudotyped particle cell entry (AID 1479147; calls by dose curve); conditions: cell viability read-out; series mostly up to 57.1 µM
# [11] = Primary qHTS for Vero E6 cytotoxicity: counterscreen for inhibitors of SARS-S pseudo-typed particle cell entry (AID 1479150; calls by dose curve; note: % is set by controls: 0 for no effect and ±100 for the full control effect); conditions: cell viability; series mostly up to 57.1 µM
structure (smiles),measurement,setting,value
C[C@@H]1Cc2c(Cl)cc(C(=O)N[C@@H](Cc3ccccc3)C(=O)O)c(O)c2C(=O)O1,Potency,[1],0.891 µM (active)
same,Potency,[2],44.7 µM (active)
same,activation,[3],8.7% (inactive)
same,max response,[4],-0.744% (inactive)
same,max response,[5],9.38% (inactive)
same,outcome,[6],inactive
same,max response,[7],-12% (inactive)
same,outcome,[8],inactive
Cc1sc2c(c1C)C(c1ccc(Cl)cc1)=N[C@@H](CC(=O)Nc1ccc(O)cc1)c1nnc(C)n1-2,Potency,[9],inactive
COc1ccc(C(C)(C)C)cc1CN[C@H]1C2CCN(CC2)[C@H]1C(c1ccccc1)c1ccccc1,outcome,[10],inactive
same,outcome,[11],inactive
